Experimental findings from PMC7862700, “An all-to-all approach to the identification of sequence-specific readers for epigenetic DNA modifications on cytosine” are described below.

Assay in all cases: DAPPL (digital affinity profiling via proximity ligation, sequencing); 10 mM Tris-HCl pH 7.5, 50 mM NaCl, 1 mM DTT, 4% glycerol, room temperature, 30 min; GST-TFs on glutathione beads, 16-mer random dsDNA library, 0.1% formaldehyde crosslink after washing; high values mean tight binding
Details in all cases: protein: recombinant; tags: N-terminal GST; dsDNA, one strand shown

One experiment concerns the target T1, FLI1 (Homo sapiens, UniProt Q01543 1-452).
T1 sequence: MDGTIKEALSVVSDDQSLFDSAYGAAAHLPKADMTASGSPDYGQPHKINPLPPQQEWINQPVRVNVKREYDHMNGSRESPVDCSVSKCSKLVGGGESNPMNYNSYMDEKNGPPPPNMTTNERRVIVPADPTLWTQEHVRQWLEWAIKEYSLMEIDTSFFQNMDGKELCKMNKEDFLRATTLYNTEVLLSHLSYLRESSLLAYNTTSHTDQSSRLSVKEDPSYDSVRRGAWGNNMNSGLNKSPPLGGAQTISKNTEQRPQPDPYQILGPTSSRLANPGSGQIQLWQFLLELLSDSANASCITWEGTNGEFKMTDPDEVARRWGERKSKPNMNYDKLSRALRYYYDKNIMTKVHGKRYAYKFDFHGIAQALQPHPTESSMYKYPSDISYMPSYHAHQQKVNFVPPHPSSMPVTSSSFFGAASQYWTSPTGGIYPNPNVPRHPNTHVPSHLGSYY
The method in brief:
(§1)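 Pools of DNA-barcoded human transcription factors, expressed in yeast as GST fusions on glutathione beads and combined with a tag-only sample, were incubated with 200 nmole of a 16-mer random double-stranded DNA library. Incubation took 30 min at room temperature in Tris/NaCl/DTT/glycerol buffer and was followed by washing, 0.1% formaldehyde crosslinking, proximity ligation (BsaI/T4 ligase, 1 h, 37 °C), PCR amplification and sequencing on an Illumina NextSeq500. Binding signal is the ratio of a hexamer's read frequency for a factor to its frequency for the tag-only sample.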

The target of another experiment is T2, ELK1 (Homo sapiens, UniProt P19419 1-428).
T2 sequence: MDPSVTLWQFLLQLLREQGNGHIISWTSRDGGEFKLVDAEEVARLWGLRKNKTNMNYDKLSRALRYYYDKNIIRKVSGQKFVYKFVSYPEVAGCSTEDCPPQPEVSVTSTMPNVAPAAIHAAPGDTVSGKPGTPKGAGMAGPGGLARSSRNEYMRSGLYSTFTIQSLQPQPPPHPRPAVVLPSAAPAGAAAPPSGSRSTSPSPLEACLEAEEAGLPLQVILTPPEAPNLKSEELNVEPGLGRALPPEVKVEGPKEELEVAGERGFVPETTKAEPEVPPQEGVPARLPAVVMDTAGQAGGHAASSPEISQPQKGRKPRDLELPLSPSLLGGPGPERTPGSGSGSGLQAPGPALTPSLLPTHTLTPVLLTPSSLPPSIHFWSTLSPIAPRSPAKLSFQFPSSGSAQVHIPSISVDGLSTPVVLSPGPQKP
The method in brief:
as §1

The target in a further experiment is T3, GABPA (Homo sapiens, UniProt Q06546 1-454).
T3 sequence: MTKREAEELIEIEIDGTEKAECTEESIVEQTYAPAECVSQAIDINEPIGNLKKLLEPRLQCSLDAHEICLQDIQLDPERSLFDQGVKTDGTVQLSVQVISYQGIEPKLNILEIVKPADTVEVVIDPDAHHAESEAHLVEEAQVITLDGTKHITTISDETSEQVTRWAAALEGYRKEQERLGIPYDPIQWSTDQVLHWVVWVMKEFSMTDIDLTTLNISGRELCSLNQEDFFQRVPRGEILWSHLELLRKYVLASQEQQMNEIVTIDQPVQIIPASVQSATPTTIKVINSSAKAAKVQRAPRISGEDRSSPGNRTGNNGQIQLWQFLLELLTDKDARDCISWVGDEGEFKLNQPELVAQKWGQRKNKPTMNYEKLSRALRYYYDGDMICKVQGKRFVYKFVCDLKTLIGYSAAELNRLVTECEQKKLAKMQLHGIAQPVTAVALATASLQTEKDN
The method in brief: as §1

The target in the next experiment is T4, ERG (Homo sapiens, UniProt P11308 1-479).
T4 sequence: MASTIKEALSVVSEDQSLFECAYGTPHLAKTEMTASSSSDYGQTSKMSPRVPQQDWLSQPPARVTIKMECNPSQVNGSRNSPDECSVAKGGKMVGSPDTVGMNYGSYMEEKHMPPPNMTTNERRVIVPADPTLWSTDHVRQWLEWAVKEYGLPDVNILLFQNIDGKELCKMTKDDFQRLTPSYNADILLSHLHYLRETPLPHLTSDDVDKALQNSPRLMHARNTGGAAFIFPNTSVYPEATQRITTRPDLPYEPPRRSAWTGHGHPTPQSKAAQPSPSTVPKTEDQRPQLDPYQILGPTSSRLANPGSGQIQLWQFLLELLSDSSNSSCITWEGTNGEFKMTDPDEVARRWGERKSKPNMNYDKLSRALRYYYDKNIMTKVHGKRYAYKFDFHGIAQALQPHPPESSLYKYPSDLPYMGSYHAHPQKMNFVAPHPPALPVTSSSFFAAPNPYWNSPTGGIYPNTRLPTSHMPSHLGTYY
A digest of the protocol:
as §1

A further experiment concerns the target ELF1 (Homo sapiens, UniProt P32519 1-619). A digest of the protocol: as §1
The target in a further experiment is T5, EHF (Homo sapiens, UniProt Q9NZC4 1-300).
T5 sequence: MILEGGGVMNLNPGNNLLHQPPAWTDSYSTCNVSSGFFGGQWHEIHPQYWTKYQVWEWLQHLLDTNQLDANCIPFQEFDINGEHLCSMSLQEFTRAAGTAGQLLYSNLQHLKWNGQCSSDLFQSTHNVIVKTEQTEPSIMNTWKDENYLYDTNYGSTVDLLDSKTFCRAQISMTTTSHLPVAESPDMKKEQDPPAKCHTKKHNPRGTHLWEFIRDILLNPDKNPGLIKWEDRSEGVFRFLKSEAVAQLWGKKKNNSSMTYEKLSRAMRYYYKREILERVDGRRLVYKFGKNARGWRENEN
The method in brief:
as §1

The target of a further experiment is SPI1 (Homo sapiens, UniProt P17947 1-270). A digest of the protocol: as §1
The target of a further experiment is SPIB (Homo sapiens, UniProt Q01892 1-262). A digest of the protocol: as §1
SPIB, sequence (Q01892 whole entry): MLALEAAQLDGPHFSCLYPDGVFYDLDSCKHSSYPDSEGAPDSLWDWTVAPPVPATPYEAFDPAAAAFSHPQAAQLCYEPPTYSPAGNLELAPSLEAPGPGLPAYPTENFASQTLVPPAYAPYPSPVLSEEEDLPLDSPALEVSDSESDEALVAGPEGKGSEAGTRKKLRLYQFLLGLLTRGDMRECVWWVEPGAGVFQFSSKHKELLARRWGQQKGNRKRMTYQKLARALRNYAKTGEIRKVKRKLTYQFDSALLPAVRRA
The next experiment concerns the target T6, ELK3 (Homo sapiens, UniProt P41970 1-407).
T6 sequence: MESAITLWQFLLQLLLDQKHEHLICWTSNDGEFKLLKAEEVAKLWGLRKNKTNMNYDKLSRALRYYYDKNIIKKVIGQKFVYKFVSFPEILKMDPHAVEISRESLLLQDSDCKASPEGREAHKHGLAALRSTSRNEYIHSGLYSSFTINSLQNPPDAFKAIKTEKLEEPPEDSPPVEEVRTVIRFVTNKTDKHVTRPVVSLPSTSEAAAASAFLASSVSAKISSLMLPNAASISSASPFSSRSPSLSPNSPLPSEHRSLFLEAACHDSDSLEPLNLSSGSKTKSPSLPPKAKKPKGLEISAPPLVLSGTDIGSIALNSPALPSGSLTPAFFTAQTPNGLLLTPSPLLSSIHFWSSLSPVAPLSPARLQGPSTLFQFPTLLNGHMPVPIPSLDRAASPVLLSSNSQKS
A digest of the protocol:
as §1

ELF1, sequence (P32519 whole entry): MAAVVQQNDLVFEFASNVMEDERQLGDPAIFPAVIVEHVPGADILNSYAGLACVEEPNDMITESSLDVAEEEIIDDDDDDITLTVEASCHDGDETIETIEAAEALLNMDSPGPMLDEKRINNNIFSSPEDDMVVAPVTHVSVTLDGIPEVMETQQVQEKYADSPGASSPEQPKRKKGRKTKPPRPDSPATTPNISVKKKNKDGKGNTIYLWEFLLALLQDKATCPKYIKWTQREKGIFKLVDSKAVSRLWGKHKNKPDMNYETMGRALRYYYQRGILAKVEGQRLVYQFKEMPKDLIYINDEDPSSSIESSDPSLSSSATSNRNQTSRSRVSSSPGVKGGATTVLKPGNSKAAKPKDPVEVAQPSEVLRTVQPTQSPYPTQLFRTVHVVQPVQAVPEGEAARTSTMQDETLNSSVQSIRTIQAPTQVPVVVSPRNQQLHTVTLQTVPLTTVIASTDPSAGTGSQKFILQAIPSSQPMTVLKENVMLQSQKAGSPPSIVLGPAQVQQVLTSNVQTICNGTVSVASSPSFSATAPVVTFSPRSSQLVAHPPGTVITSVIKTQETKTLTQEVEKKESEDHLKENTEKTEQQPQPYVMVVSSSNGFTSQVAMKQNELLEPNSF

As to TCTTAT, the binding signal in the experiment with FLI1 was 1.41 fold enrichment (6-mer frequency, TF over GST control); with ELK1, 1.33 fold enrichment (6-mer frequency, TF over GST control); with GABPA, 1.25 fold enrichment (6-mer frequency, TF over GST control); with ERG it was 1.27 fold enrichment (6-mer frequency, TF over GST control); with ELF1 it was 1.28 fold enrichment (6-mer frequency, TF over GST control); in the experiment with EHF, 1.16 fold enrichment (6-mer frequency, TF over GST control). Also, the binding signal with SPI1 was 1.28 fold enrichment (6-mer frequency, TF over GST control); with SPIB, 1.22 fold enrichment (6-mer frequency, TF over GST control); in the experiment with ELK3, 1.31 fold enrichment (6-mer frequency, TF over GST control).
Consider TCTCAC, for which the binding signal in the experiment with FLI1 was 1.45 fold enrichment (6-mer frequency, TF over GST control); in the experiment with ELK1, 1.45 fold enrichment (6-mer frequency, TF over GST control); with GABPA, 1.43 fold enrichment (6-mer frequency, TF over GST control); in the experiment with ERG, 1.41 fold enrichment (6-mer frequency, TF over GST control); in the experiment with ELF1, 1.39 fold enrichment (6-mer frequency, TF over GST control); in the experiment with EHF it was 1.39 fold enrichment (6-mer frequency, TF over GST control). In addition, the binding signal is 1.36 fold enrichment (6-mer frequency, TF over GST control) with SPI1; 1.48 fold enrichment (6-mer frequency, TF over GST control) with SPIB; 1.58 fold enrichment (6-mer frequency, TF over GST control) with ELK3.
On to TTCTGA, for which the binding signal is 1.37 fold enrichment (6-mer frequency, TF over GST control) with FLI1; 1.39 fold enrichment (6-mer frequency, TF over GST control) in the experiment with ELK1; 1.27 fold enrichment (6-mer frequency, TF over GST control) with GABPA; 1.31 fold enrichment (6-mer frequency, TF over GST control) with ERG; 1.27 fold enrichment (6-mer frequency, TF over GST control) with ELF1; 1.32 fold enrichment (6-mer frequency, TF over GST control) with EHF. Further, the binding signal in the experiment with SPI1 was 1.21 fold enrichment (6-mer frequency, TF over GST control); in the experiment with SPIB, 1.32 fold enrichment (6-mer frequency, TF over GST control); with ELK3, 1.38 fold enrichment (6-mer frequency, TF over GST control).
As to CCTTTA, the binding signal was 1.36 fold enrichment (6-mer frequency, TF over GST control) with FLI1; 1.4 fold enrichment (6-mer frequency, TF over GST control) in the experiment with ELK1; 1.37 fold enrichment (6-mer frequency, TF over GST control) with GABPA; 1.21 fold enrichment (6-mer frequency, TF over GST control) with ERG; 1.36 fold enrichment (6-mer frequency, TF over GST control) with ELF1; 1.29 fold enrichment (6-mer frequency, TF over GST control) with EHF. For the same sequence, the binding signal is 1.45 fold enrichment (6-mer frequency, TF over GST control) in the experiment with SPI1; 1.3 fold enrichment (6-mer frequency, TF over GST control) in the experiment with SPIB; 1.21 fold enrichment (6-mer frequency, TF over GST control) with ELK3.
On to AATGAT, for which the binding signal was 1.08 fold enrichment (6-mer frequency, TF over GST control) with FLI1; 1.22 fold enrichment (6-mer frequency, TF over GST control) with ELK1; 1.15 fold enrichment (6-mer frequency, TF over GST control) in the experiment with GABPA; 1.14 fold enrichment (6-mer frequency, TF over GST control) with ERG; 1.19 fold enrichment (6-mer frequency, TF over GST control) with ELF1; 1.2 fold enrichment (6-mer frequency, TF over GST control) in the experiment with EHF. Further, the binding signal in the experiment with SPI1 was 1.16 fold enrichment (6-mer frequency, TF over GST control); with SPIB it was 1.12 fold enrichment (6-mer frequency, TF over GST control); with ELK3 it was 1.19 fold enrichment (6-mer frequency, TF over GST control).
On to ATCCAT, for which the binding signal in the experiment with FLI1 was 1.22 fold enrichment (6-mer frequency, TF over GST control); with ELK1, 1.17 fold enrichment (6-mer frequency, TF over GST control); with GABPA it was 1.16 fold enrichment (6-mer frequency, TF over GST control); with ERG it was 1.11 fold enrichment (6-mer frequency, TF over GST control); with ELF1 it was 1.14 fold enrichment (6-mer frequency, TF over GST control); in the experiment with EHF, 1.14 fold enrichment (6-mer frequency, TF over GST control). For the same sequence, the binding signal in the experiment with SPI1 is 1.07 fold enrichment (6-mer frequency, TF over GST control); with SPIB, 1.18 fold enrichment (6-mer frequency, TF over GST control); with ELK3, 1.2 fold enrichment (6-mer frequency, TF over GST control).
As for ATACAA, the binding signal with FLI1 was 1.19 fold enrichment (6-mer frequency, TF over GST control); in the experiment with ELK1, 1.15 fold enrichment (6-mer frequency, TF over GST control); with GABPA it was 1.14 fold enrichment (6-mer frequency, TF over GST control); with ERG, 1.1 fold enrichment (6-mer frequency, TF over GST control); in the experiment with ELF1, 1.21 fold enrichment (6-mer frequency, TF over GST control); with EHF, 1.15 fold enrichment (6-mer frequency, TF over GST control). Further, the binding signal was 1.07 fold enrichment (6-mer frequency, TF over GST control) with SPI1; 1.09 fold enrichment (6-mer frequency, TF over GST control) with SPIB; 1.31 fold enrichment (6-mer frequency, TF over GST control) with ELK3.
